Consider 15 compounds from PubChem BioAssay.

Assay [1] deals with Cell division control protein 42 homolog (Homo sapiens) (UniProt P60953). The assay is described as follows: activated mutant Cdc42 GTP-binding inhibitors, dose response, biochemical, multiplex bead flow cytometry, Bodipy-FL-GTP (AID 1333;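 active = fitted half-maximal concentration within the tested dose range, moderate curve steepness, a statistically real signal drop, and little compound fluorescence or tag-binding interference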). For orientation: A flow cytometer gives signals particle by particle.
Chain of Cell division control protein 42 homolog (Homo sapiens) (P60953 whole entry, looked up): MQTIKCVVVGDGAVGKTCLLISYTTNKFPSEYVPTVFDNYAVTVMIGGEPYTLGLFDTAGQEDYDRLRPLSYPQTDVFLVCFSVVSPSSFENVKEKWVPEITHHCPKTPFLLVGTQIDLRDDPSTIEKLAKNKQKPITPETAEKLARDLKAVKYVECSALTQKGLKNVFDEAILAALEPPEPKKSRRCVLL
For assay [2] the target is unchanged. Kind of assay: wildtype Cdc42 GTP-binding inhibitors, dose response, biochemical, multiplex bead flow cytometry, Bodipy-FL-GTP (AID 1334;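 active = fitted half-maximal concentration within the tested range, moderate curve steepness, significant signal drop, and little compound fluorescence or bead-linkage interference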). As to conditions: bead-based flow cytometry, Bodipy-FL-GTP binding to GST-Cdc42; at 100 µM (top of the series) unless noted.
The target of assay [3] is GTPase HRas (Homo sapiens) (UniProt P01112). The assay is described as follows: inhibitors of GTP binding to wildtype Ras, dose response, biochemical, multiplex bead flow cytometry (AID 1335). As to conditions: bead-based flow cytometry, Bodipy-GTP binding to GST-Ras; at 100 µM (top of the series) unless noted.
Chain of GTPase HRas (Homo sapiens) (P01112 whole entry, looked up): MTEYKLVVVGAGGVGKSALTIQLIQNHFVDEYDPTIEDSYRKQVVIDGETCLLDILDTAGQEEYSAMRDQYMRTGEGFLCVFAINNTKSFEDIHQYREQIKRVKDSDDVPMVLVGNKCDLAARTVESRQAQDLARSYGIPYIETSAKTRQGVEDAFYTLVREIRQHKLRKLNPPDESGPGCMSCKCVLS
Assay [4] concerns Ras-related protein Rab-7a (dog), GTP binding. The assay is described as follows: Rab7 GTP binding inhibitors, potency, dose response, biochemical, wildtype, multiplex bead flow cytometry (AID 1336; call rule not given here).
Assay [5] has as its target Ras-related C3 botulinum toxin substrate 1 (Homo sapiens) (UniProt P63000). Kind of assay: wildtype Rac1 GTP binding inhibitors, dose response, biochemical, multiplex bead flow cytometry (AID 1340;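 active = dose curve with midpoint inside tested range, moderate steepness, plateau gap beyond fit error, low compound glow and bead-link interference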). As to conditions: GST-Rac1 beads, Bodipy-FL-GTP binding; at 100 µM (top of the series) unless noted.
The target in assay [6] is GTPase HRas (Homo sapiens) (UniProt P01112). Kind of assay: activated Ras mutant GTP binding inhibitors, dose response, biochemical, multiplex bead flow cytometry (AID 1341;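 active = dose-response curve with midpoint inside the tested range, moderate steepness, significant amplitude and little compound fluorescence or bead-attachment interference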;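 also: GST-tagged constitutively activated Ras mutant immobilized on beads and multiplexed with other GTPases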).

For part of these data: Results with a measured potency or affinity are listed apart. Calls of active or inactive are those of the source.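 The calls were made as follows, unless noted: active = fitted half-maximal concentration within 10 nM to 100 µM, steepness 0.5 to 2, significant signal drop, low assay interference; inactive = the rest.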

As to `CCOC(=O)c1cccnc1SCCc1ccccc1`, the call in assay [1], in assay [4] and in assay [6] was inactive. Also, the fluorescence, percent of control (lower = inhibition) in assay [2] amounted to 125%. The compound also displayed a GTP binding, percent of control in assay [3] of 155%. Also, the GTP binding signal, raw median fluorescence (lower = inhibition) (MCF (arbitrary fluorescence units)) in assay [5] amounted to 95.5.
For the compound `O=C(C#Cc1ccccn1)c1ccc([N+](=O)[O-])cc1`, the call in assay [1], in assay [4] and in assay [6] was inactive. Further, in assay [2], the fluorescence, percent of control (lower = inhibition) stood at 51%. Also, the GTP binding, percent of control in assay [3] was 162%. The GTP binding signal, raw median fluorescence (lower = inhibition) (MCF (arbitrary fluorescence units)) in assay [5] was 56.2.
As for `CNC(=O)COC(=O)c1cc(NC(=O)c2ccco2)c(OC)c(OC)c1`, the call in assay [1], in assay [4] and in assay [6] was inactive. Further, the fluorescence, percent of control (lower = inhibition) in assay [2] was 39.3%. Moreover, the GTP binding, percent of control in assay [3] is 78%. In assay [5], this compound registered a GTP binding signal, raw median fluorescence (lower = inhibition) (MCF (arbitrary fluorescence units)) of 158.
In the case of `Cc1cc2ncn(CCC(=O)NC(C)(C)C)c2cc1C`, the call in assay [1], in assay [4] and in assay [6] was inactive. Further, the fluorescence, percent of control (lower = inhibition) in assay [2] is 40%. The GTP binding, percent of control in assay [3] was 88.1%. In assay [5], this compound came in with a GTP binding signal, raw median fluorescence (lower = inhibition) (MCF (arbitrary fluorescence units)) of 320.
As for `CSc1nsc(SC)c1NC(=O)OC1CCCCC1`, the compound was called inactive in assay [1], in assay [4] and in assay [6]. For the same compound, in assay [2], the fluorescence, percent of control (lower = inhibition) was 43%. This compound had a GTP binding, percent of control in assay [3] of 63.4%. The compound further registered a GTP binding signal, raw median fluorescence (lower = inhibition) (MCF (arbitrary fluorescence units)) in assay [5] of 196.
Regarding `NOC(=O)c1cccnc1SCCc1ccccc1`, the result in assay [1], in assay [4] and in assay [6] was inactive. Also, in assay [2], the fluorescence, percent of control (lower = inhibition) stood at 45.9%. Further, the GTP binding, percent of control in assay [3] amounted to 125%. Moreover, in assay [5], the GTP binding signal, raw median fluorescence (lower = inhibition) (MCF (arbitrary fluorescence units)) was 63.
Turning to `COc1ccc2c(C)cc3nncn3c2c1`, the outcome in assay [1], in assay [4] and in assay [6] was inactive. Moreover, the fluorescence, percent of control (lower = inhibition) in assay [2] worked out at 51.4%. The compound also registered a GTP binding, percent of control in assay [3] of 92.8%. Further, in assay [5], the GTP binding signal, raw median fluorescence (lower = inhibition) (MCF (arbitrary fluorescence units)) worked out at 202.
As for `CC(=O)NC1CC2CCCC(C1)N2C(=O)Nc1ccccc1` (stereo not given), the result in assay [1], in assay [4] and in assay [6] was inactive. Further, the fluorescence, percent of control (lower = inhibition) in assay [2] amounted to 88.1%. The GTP binding, percent of control in assay [3] is 152%. The compound further yielded a GTP binding signal, raw median fluorescence (lower = inhibition) (MCF (arbitrary fluorescence units)) in assay [5] of 217.
Regarding `COc1cc(/C=N/Nc2nncn2/N=C/c2ccc(O)c(OC)c2)ccc1O`, the outcome in assay [1], in assay [4] and in assay [6] was inactive. In addition, in assay [2], the fluorescence, percent of control (lower = inhibition) is 30.7%. Further, the GTP binding, percent of control in assay [3] came to 68.3%. The GTP binding signal, raw median fluorescence (lower = inhibition) (MCF (arbitrary fluorescence units)) in assay [5] came to 147.
Consider `Cc1ccc(/C=C/C(=O)c2ccccc(=O)c2O)cc1C`, for which the result in assay [1], in assay [4] and in assay [6] was inactive. In assay [2], the fluorescence, percent of control (lower = inhibition) worked out at 37.3%. In addition, the GTP binding, percent of control in assay [3] stood at 81.8%. Further, the GTP binding signal, raw median fluorescence (lower = inhibition) (MCF (arbitrary fluorescence units)) in assay [5] was found to be 245.
Turning to `CC(C)(C)C(=O)OCC1OC(n2cnc(C(N)=O)n2)C(O)C1O` (stereo not given), the compound was classed as inactive in assay [1], in assay [4] and in assay [6]. For the same compound, the fluorescence, percent of control (lower = inhibition) in assay [2] worked out at 35.8%. Besides, the GTP binding, percent of control in assay [3] is 81.6%. Further, the GTP binding signal, raw median fluorescence (lower = inhibition) (MCF (arbitrary fluorescence units)) in assay [5] stood at 266.
For the compound `Cc1cccc(CNc2ncccc2C(=O)O)c1`, the call in assay [1], in assay [4] and in assay [6] was inactive. Also, the fluorescence, percent of control (lower = inhibition) in assay [2] worked out at 61.9%. Also, the GTP binding, percent of control in assay [3] was 224%. The GTP binding signal, raw median fluorescence (lower = inhibition) (MCF (arbitrary fluorescence units)) in assay [5] came out at 57.
Take `O=C(Nc1cccc(-c2nnc(-c3ccco3)o2)c1)c1ccccc1`: the result in assay [1], in assay [4] and in assay [6] was inactive. The fluorescence, percent of control (lower = inhibition) in assay [2] amounted to 33.7%. The same compound registered a GTP binding, percent of control in assay [3] of 76.1%. In assay [5], the GTP binding signal, raw median fluorescence (lower = inhibition) (MCF (arbitrary fluorescence units)) was determined as 190.
For `COc1cc(/C=N/NC(=S)Nc2cccnc2)cc(OC)c1O`, the result in assay [1], in assay [4] and in assay [6] was inactive. In addition, in assay [2], the fluorescence, percent of control (lower = inhibition) was 31.8%. In addition, in assay [3], the GTP binding, percent of control came to 72%. The GTP binding signal, raw median fluorescence (lower = inhibition) (MCF (arbitrary fluorescence units)) in assay [5] came to 163.
As to `O=C(CCN1CCCC1Cc1ccccc1)c1ccc2c(c1)OCCO2` (stereo not given), the compound was called inactive in assay [1], in assay [4] and in assay [6]. The fluorescence, percent of control (lower = inhibition) in assay [2] is 31.5%. Also, the GTP binding, percent of control in assay [3] was determined as 82.4%. In assay [5], this compound returned a GTP binding signal, raw median fluorescence (lower = inhibition) (MCF (arbitrary fluorescence units)) of 236.
